Source: PubChem (National Center for Advancing Translational Sciences (NCATS))
The sample as a whole holds a higher share of hits than the screen did.
Tb PGK inh – inhibitors of T. brucei phosphoglycerate kinase; P07378; 380,000 compounds, 0.043% hits; Potency, µM (highest dose often 57.5 µM), most hits filed as inhibitors; PGK/GAPDH coupled, Kinase-Glo luminescence, 60 min; active = well fitted inhibition curve with a large enough effect; inconclusive = small, poorly fitted or top-dose-only effect; inactive = no such curve, though single readings can be large or run the other way; note: nearly all actives have a fitted effect of over 60% in size
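Recombinant glycosomal PGK reaction used 1,3-bisphosphoglycerate generated in-well by GAPDH (100nM final) in 100mM TEA pH 7.6, 5mM MgCl2, 0.01% Tween-20. After 60 minutes at room temperature, ATP was read by Kinase-Glo Plus luminescence end-point.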
PI5P4Ka inh – PI5P4K alpha (human) kinase inhibition. P48426. PI5P4Kalpha enzyme, ADP-Glo luminescence, 60 min; hits give low values. max response, %. 330,000 compounds, 1.2% hits; active = max response of -50% or lower; inconclusive = between -30% and -50%; inactive = -30% or higher; note: value at the top dose of about 77 µM
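Compounds were pin-transferred onto PI5P4Kalpha and substrate in HEPES pH 7.4 buffer with EGTA, CHAPS and 5% DMSO. ATP (5 microM final) started the reaction, which ran 60 minutes at room temperature before ADP-Glo detection.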
PI4K2A inh – PI4K2A (human) kinase inhibition; purified PI4K2A, ADP-Glo luminescence, 1 h; hits give low values; Q9BTU6; 420,000 compounds, 0.13% hits; activity change, negative = inhibition, % at 76.9 µM; in the data active = activity change below about -50%; inconclusive = mostly about -30% to -49%
Target sequence (Q9BTU6 whole entry, looked up): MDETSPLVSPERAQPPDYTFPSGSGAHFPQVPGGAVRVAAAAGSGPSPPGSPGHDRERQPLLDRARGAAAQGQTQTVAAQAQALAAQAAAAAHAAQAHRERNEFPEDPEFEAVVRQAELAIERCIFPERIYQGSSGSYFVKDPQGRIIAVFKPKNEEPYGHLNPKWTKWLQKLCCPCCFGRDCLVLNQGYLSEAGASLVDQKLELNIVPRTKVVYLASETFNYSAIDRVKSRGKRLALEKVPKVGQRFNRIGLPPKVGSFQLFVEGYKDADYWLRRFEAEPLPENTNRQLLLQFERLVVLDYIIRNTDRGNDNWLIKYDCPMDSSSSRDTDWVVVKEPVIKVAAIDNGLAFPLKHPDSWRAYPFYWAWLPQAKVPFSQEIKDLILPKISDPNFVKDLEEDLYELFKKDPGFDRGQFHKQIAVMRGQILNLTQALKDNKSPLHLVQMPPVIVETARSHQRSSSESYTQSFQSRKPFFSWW
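ADP-Glo luminescence measured ADP generated by PI4K2A enzyme (4 ug/mL before mixing) with 1.2 mM PI substrate (pre-mix) and 300 microM ATP (pre-mix). Tris pH7.5 buffer with MgCl2, Triton X-100; 1 h reaction at ambient temperature.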
Pin1 inhibitor – blocks the human prolyl isomerase Pin1 | 390,000 compounds, 0.009% hits | AID 504891 | Pin1 FP peptide displacement, HiFluor488, 10 min | Potency, µM (doses to about 115 µM), actives largely listed as inhibitors | Q13526; active = well fitted inhibition curve with a large enough effect in the polarisation, with a control signal flat, not every such curve was filed as active; inconclusive = small, poorly fitted or top-dose-only effect, or effect the other way, or a change in a side signal; inactive = no such curve, though single readings can be large or run the other way; the % refers to the polarisation
Each line names hits and unclear results; the compound was inactive in the other large screens.

CCOc1cc(/C=C2\SC(=S)N(NS(=O)(=O)c3ccccc3)C2=O)ccc1O	PI5P4Ka inh -67 (no result: Tb PGK inh)
CCOC(=O)C1=C(O)/C(=C\c2cccs2)N=C1C	none
COc1ccc2nc(-c3ccc(N(C)C)cc3)sc2c1	none (no result: Tb PGK inh, PI5P4Ka inh, PI4K2A inh)
C[C@@H](O)[C@H]1C(=O)N2C(C(=O)O)=C([C@H]3CCCO3)S[C@H]12	none (no result: Tb PGK inh, PI5P4Ka inh, Pin1 inhibitor)
O=C(CC1S/C(=N/N=C/C=C/c2ccccc2)NC1=O)Nc1ccc(C(=O)O)cc1 (centres undefined)	PI5P4Ka inh -77.2
O=C(NC1CCCCCC1)C1c2ccccc2C(=O)N1Cc1ccc(F)cc1 (centres undefined)	none (no result: PI5P4Ka inh)
O=C1/C(=C/C=C/c2ccco2)SC(=S)N1NS(=O)(=O)c1ccccc1	Tb PGK inh inconclusive, PI5P4Ka inh -81, Pin1 inhibitor inconclusive
CCS(=O)(=O)C1=NN2C(=N)/C(=C\c3ccc(OS(=O)(=O)c4ccccc4)cc3)C(=O)N=C2S1	PI5P4Ka inh -79, Pin1 inhibitor inconclusive
CC(=O)c1ccc(-c2cnc3c(NC=O)cc(-c4cccc(C(=O)N(C)C)c4)cn23)cc1	PI5P4Ka inh -59 (no result: Tb PGK inh, Pin1 inhibitor)
CC1(C(=O)O)Sc2[nH]c(=O)sc2C2c3ccccc3OC(=O)C21 (centres undefined)	PI5P4Ka inh -91
COc1ccc(/C=C2\SC(=S)N(NS(=O)(=O)c3ccccc3)C2=O)c(OC)c1	PI5P4Ka inh -58
CC1(C(=O)Nc2ccc3nc[nH]c3c2)CCN1C(=O)C/C=C/c1ccccc1 (centres undefined)	none (no result: Tb PGK inh, Pin1 inhibitor)
Cc1onc(-c2ccccc2)c1C(=O)Nc1ccc(S(=O)(=O)N2CCOCC2)cc1	none
Cc1ccc(S(=O)(=O)N2C[C@H]3C(=O)C[C@@H](c4ccccc4)N(S(=O)(=O)c4ccccc4C)[C@H]3C[C@H]2c2ccccc2)cc1	none (no result: Tb PGK inh, Pin1 inhibitor)
COc1ccc(/C=C2\SC(=S)N(NS(=O)(=O)c3ccc(C)cc3)C2=O)c(OC)c1	PI5P4Ka inh -76
Cc1cc(C)n(-c2ccc([N+](=O)[O-])cc2-c2nn[nH]n2)n1	none
O=[N+]([O-])c1ccc(O)c(C=Nc2ccc3nc(-c4ccccc4)[nH]c3c2)c1	PI5P4Ka inh inconclusive
CC1(C(=O)NS(=O)(=O)C2CC2)CCN(C(=O)c2ccccc2C(F)(F)F)C1 (centres undefined)	none (no result: Tb PGK inh, Pin1 inhibitor)
CC(=O)c1ccc2c(c1)C1C=CCC1C(c1ccc(S(=O)(=O)N3CCOCC3)cc1)N2 (centres undefined)	PI5P4Ka inh -65, Pin1 inhibitor inconclusive
Cc1cc(-c2csc(N)n2)c(C)n1CCc1ccccc1	PI5P4Ka inh inconclusive, PI4K2A inh inconclusive, Pin1 inhibitor inconclusive
CCN(CC)CCNC(=O)c1cc(-c2ccco2)nc2ccccc12	none
COC1=CC(=Cc2c(N)n3nc(CC(=O)N4CCOCC4)sc3nc2=O)C=C(OC)C1=O	PI5P4Ka inh -64, Pin1 inhibitor inconclusive
O=C(O)CC(C(=O)O)C(c1ccccc1)c1ccccc1 (centres undefined)	none
O=C1/C(=C/c2cccs2)SC(=S)N1NS(=O)(=O)c1ccccc1	PI5P4Ka inh -73
COC(=O)C1=C(C)N(CCCC(=O)O)C(=O)NC1c1cc2c(cc1[N+](=O)[O-])OCO2 (centres undefined)	PI5P4Ka inh -62.2, Pin1 inhibitor inconclusive
CN1N=C(C(N)=O)CCC1=O	none (no result: Tb PGK inh, PI5P4Ka inh, Pin1 inhibitor)
COC(=O)c1c(NC(=O)CN2CCC3(O)CCCCC3C2c2ccccc2OC)sc(C)c1C (centres undefined)	none
O=c1cc(-c2ccc(O)c(-c3c(O)cc(O)c4c(=O)cc(-c5ccc(O)cc5)oc34)c2)oc2cc(O)cc(O)c12	PI5P4Ka inh -96, Pin1 inhibitor inconclusive
COc1ccc(-c2cc(=O)oc3cc(O)ccc23)cc1	none
COC1=CC(=O)C(O)=C(CCCCCCC/C=C/CCCCCCCC2=C(O)C(=O)C=C(OC)C2=O)C1=O	Tb PGK inh inconclusive, PI5P4Ka inh -75 (no result: Pin1 inhibitor)
COc1ccc(C(C#N)c2ccc(=O)[nH]n2)cc1 (centres undefined)	PI4K2A inh -62
CCCCOC(=O)c1ccc(NC(=O)CSc2nc3c(c(=O)[nH]2)CCCC3)cc1	none (no result: Tb PGK inh, PI5P4Ka inh)
Cc1c(N=Cc2cc(Br)cc(Br)c2O)cccc1C(=O)O	Tb PGK inh inconclusive, PI5P4Ka inh -58.0, Pin1 inhibitor inconclusive
O=[N+]([O-])c1ccc(O)c(-c2nn[nH]n2)c1	PI5P4Ka inh -53.6 (no result: Pin1 inhibitor)
Cc1ccc(N2C(=O)c3ccccc3C2C(=O)c2ccc(O)cc2O)cc1 (centres undefined)	Tb PGK inh inconclusive, PI5P4Ka inh -65.7 (no result: Pin1 inhibitor)
Cc1cccc(OCc2nnc(SC(C)C(=O)O)n2-c2ccccc2)c1 (centres undefined)	PI5P4Ka inh -53
COc1ccccc1-c1cnc(C(O)c2ccc(Cl)c(Cl)c2)[nH]1 (centres undefined)	none (no result: Tb PGK inh, Pin1 inhibitor)
